Data on 47 compounds can be found in PubChem BioAssay (NCATS).

Results filed as inconclusive are left out. A call without a number means that no potency is given here. Activity calls are given as the source filed them. Unless noted, calls follow the shape of the dose curve; as a rule, active = well fitted curve in the direction sought with a large enough effect; inconclusive = small, poorly fitted or top-dose-only effect, or another doubt; inactive = no such curve, though single readings can be large; an effect the other way counts as inactive or inconclusive. Residues, ends and D or L forms follow the SMILES beside them. *: point of attachment. Cbz = O=C(OCc1ccccc1)*

The target of assay [1] is Pyruvate kinase (Leishmania mexicana) (UniProt Q27686). Kind of assay: qHTS Validation Assay for Inhibitors of Leishmania Mexicana Pyruvate Kinase (AID 945). The procedure, abridged: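 The enzyme is a highly purified E451W mutant of LmPYK used at 0.2 nM. It converts 0.5 mM PEP and 0.1 mM ADP over 1 h at room temperature; product ATP is quantified by luciferase luminescence relative to DMSO controls.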
(In general: qHTS replaces the single test concentration by a dilution series.)

Assay [2] addresses Pyruvate kinase PKM (Homo sapiens) (UniProt P14618). Kind of assay: qHTS Assay for Activators of Human Muscle Pyruvate Kinase (AID 954; active = well fitted curve in the direction sought with a large enough effect, not every such curve was filed as active). A digest of the protocol: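 Compound pinned into substrate mix (0.5 mM PEP, 0.1 mM ADP), then 0.1 nM PKM2 added; 1 h, RT. Stop/detection luciferase reagent added, luminescence read. Normalized to no-inhibition and no-enzyme or reference-inhibitor controls.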

Assay [3] can be described thus: MultiTox-Fluor Cytotoxicity Assay - LYMP1-001 - Dead Cells (AID 946). A digest of the protocol:
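LYMP1-001 lymphoblastoid cells (2500/well) treated 16 h at 37 C. Dead-cell protease cleavage of bis-AAF-R110 read at Ex/Em 485/520. Normalized to DMSO and 15 uM tetraoctylammonium bromide; AC50 from Hill fits.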

Assay [4] in a line: MultiTox-Fluor Cytotoxicity Assay - LYMP1-001 - Live Cells (AID 947).
Assay [5] in a line: Cell Viability - LYMP1-002 - Assay at 16 hr (AID 948). The procedure, abridged: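 In this qHTS, lymphoblastoid LYMP1-002 cells (human) receive compounds for 16 hr at 37 C. Viability is taken from CellTiter-Glo ATP luminescence, and AC50 derives from standard Hill fits.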
Assay [6] can be described thus: MultiTox-Fluor Cytotoxicity Assay - LYMP1-002 - Live Cells (AID 955). A digest of the protocol: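 After 16 h compound exposure at 37 C, live LYMP1-002 lymphoblastoid cells (2500/well) were quantified by cleavage of cell-permeant GF-AFC substrate, read at 405/510 nm after 60 min. Concentration-response fitted with Hill equation for AC50.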
Assay [7] can be described thus: MultiTox-Fluor Cytotoxicity Assay - LYMP1-002 - Dead Cells (AID 960). Also: nearly all actives have a fitted effect of over 60% in size. A digest of the protocol: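 Dead-cell fluorescence (Ex/Em 485/520) after 16 h compound exposure at 37 C of LYMP1-002 lymphoblastoid cells in complete medium; AC50 by Hill equation, with data scaled between DMSO and 15 uM tetraoctylammonium bromide.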
A short description of assay [8]: MultiTox-Fluor Cytotoxicity Assay - LYMP1-003 - Dead Cells (AID 961). Also: nearly all actives have a fitted effect of over 70% in size. A digest of the protocol:
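LYMP1-003 human lymphoblastoid cells (2500/well) exposed to compound 16 h at 37 C in complete medium; dead-cell protease read with bis-AAF-R110 fluorescence (Ex/Em 485/520) after 60 min at room temperature. Normalized to DMSO and 15 uM tetraoctylammonium bromide; AC50 from Hill fit.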

Assay [9] is described as follows: MultiTox-Fluor Cytotoxicity Assay - LYMP1-003 - Live Cells (AID 962).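 Also: cytotoxic hits lower the live-cell protease signal.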 The procedure, abridged:
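Live-cell protease activity (GF-AFC substrate, 405/510 nm, 60 min at room temperature) after 16 h, 37 C compound exposure of human lymphoblastoid LYMP1-003 cells; concentration-response fitted to the Hill equation for AC50.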

Assay [10] is described as follows: Cell Viability - LYMP1-003 - Assay at 24 hr (AID 963). A digest of the protocol: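 Concentration-response qHTS: ATP loss measured by CellTiter-Glo luminescence after 24 h compound exposure at 37 C. Cells were LYMP1-003 human lymphoblastoid, 2500 per well. AC50 derived via standard Hill equation modeling.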
Assay [11] in a line: Cell Viability - LYMP1-003 - Assay at 40 hr (AID 964). Also: series mostly up to about 92 µM; nearly all actives have a fitted effect of over 60% in size. The procedure, abridged:
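Viability is taken as cellular ATP, read by CellTiter-Glo luminescence after 40 h of compound exposure at 37 C. Cells: human lymphoblastoid line LYMP1-003 at 2500/well; AC50 values derived by Hill-equation fitting of concentration-response data.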

Assay [12] is described as follows: Cell Viability - LYMP2-003 (AID 965).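 Also: cells exposed to compounds for 24 h before reading; nearly all actives have a fitted effect of over 50% in size.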 The procedure, abridged: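 qHTS, human lymphoblastoid line, 2500 cells/well, complete medium. 24 h drug, 37 C. ATP-based luminescent readout; Hill-fit AC50.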
Assay [13] in a line: Cell Viability - LYMP2-004 (AID 966). Also: nearly all actives have a fitted effect of over 65% in size. A digest of the protocol:
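AC50 values come from Hill modelling of concentration-dependent loss of intracellular ATP, measured by CellTiter-Glo luminescence. Human LYMP2-004 lymphoblastoid cells (2500/well) were exposed to compound for 24 h at 37 C.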

A short description of assay [14]: Cell Viability - LYMP2-005 (AID 967). Also: series mostly up to about 92 µM. A digest of the protocol: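 Luciferase-based ATP quantitation served as the viability measure in human lymphoblastoid LYMP2-005 cells exposed to test compounds for 24 h at 37 C in complete culture medium. Potency (AC50) was obtained by fitting concentration-response curves with the Hill equation.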
The nature of assay [15]: Cell Viability - LYMP2-009 (AID 968). Also: series mostly up to about 92 µM; nearly all actives have a fitted effect of over 55% in size.
Assay [16] in a line: Cell Viability - LYMP2-011 (AID 969). Also: nearly all actives have a fitted effect of over 60% in size. The procedure, abridged: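 Cytotoxicity qHTS with ATP content as read-out: lymphoblastoid cells (2500/well) exposed to compound for 24 h at 37 C, then luciferase luminescence measured. Concentration-response data fitted with the standard Hill equation to give AC50.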
Assay [17] is described as follows: Cell Viability - LYMP2-013 (AID 970). Also: series mostly up to about 92 µM; nearly all actives have a fitted effect of over 55% in size. A digest of the protocol: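 qHTS cytotoxicity: ATP-dependent luminescence (CellTiter-Glo, 30 min room temperature) read after 24 h compound exposure at 37 C of 2500 LYMP2-013 lymphoblastoid cells per well. Concentration-response fitted with Hill equation to give AC50.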
The nature of assay [18]: Cell Viability - LYMP2-015 (AID 971). Also: nearly all actives have a fitted effect of over 55% in size. A digest of the protocol:
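Cytotoxicity readout: decrease in intracellular ATP (CellTiter-Glo luminescence) in 2500 LYMP2-015 lymphoblastoid cells/well after 24 h compound exposure at 37 C. Concentration-response data fitted with the standard Hill equation to give AC50.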

Pyruvate kinase (Leishmania mexicana), sequence (Q27686 2-499 E452W): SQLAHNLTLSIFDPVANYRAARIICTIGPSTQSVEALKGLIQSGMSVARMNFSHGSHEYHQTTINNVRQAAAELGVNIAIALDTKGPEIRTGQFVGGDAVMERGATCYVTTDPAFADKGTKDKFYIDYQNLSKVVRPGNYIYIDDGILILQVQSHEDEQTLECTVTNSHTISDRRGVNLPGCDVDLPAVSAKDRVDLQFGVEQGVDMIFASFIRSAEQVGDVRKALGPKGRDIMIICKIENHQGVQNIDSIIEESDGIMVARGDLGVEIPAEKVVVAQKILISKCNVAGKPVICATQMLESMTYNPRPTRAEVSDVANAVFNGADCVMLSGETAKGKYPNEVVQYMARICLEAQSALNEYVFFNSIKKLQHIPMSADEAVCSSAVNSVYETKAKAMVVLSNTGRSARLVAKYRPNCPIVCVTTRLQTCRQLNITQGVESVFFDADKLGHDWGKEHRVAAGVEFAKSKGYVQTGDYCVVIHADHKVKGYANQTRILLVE
Pyruvate kinase PKM (Homo sapiens), sequence (P14618 whole entry, looked up): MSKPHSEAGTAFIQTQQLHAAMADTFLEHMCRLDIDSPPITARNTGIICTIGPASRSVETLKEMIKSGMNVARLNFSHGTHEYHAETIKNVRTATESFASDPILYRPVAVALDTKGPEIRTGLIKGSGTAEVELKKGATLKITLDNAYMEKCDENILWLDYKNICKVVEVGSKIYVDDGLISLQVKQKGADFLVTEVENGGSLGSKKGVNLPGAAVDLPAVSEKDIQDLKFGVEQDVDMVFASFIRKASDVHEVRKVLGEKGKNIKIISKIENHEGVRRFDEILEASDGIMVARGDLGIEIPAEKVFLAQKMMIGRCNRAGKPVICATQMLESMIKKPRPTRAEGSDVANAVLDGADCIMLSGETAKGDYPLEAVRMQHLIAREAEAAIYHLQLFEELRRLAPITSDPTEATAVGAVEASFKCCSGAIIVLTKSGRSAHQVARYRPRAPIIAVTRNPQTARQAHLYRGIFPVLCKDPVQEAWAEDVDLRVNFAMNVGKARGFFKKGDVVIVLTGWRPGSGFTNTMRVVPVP

For the compound `C[N+](C)(C)CC=O`, in assay [1], the Potency entry was “inactive”. The compound was called inactive in [2].

For `O=C(O)c1ccccc1Nc1cccc(OCc2ccc3ccccc3n2)c1`, the Potency result in assay [1] is “inactive”. The compound was called inactive in [2].

In the case of `CCn1c(=O)[nH]c2cc(Cl)c(Cl)cc21`, the Potency result in assay [1] was “inactive”. The compound was called inactive in [2].

Take `S=C(S)N1CCCC1`: the Potency entry in assay [1] is “inactive”. Also, the compound was called inactive in assay [2].

As to `Nc1nc2ccc(Cl)cc2c2nc(-c3ccco3)nn12`, the Potency result in [1] is “inactive”. Besides, the call in assay [2] was inactive.

For the compound `O=C(O)/C=C/c1ccc(O)c(O)c1`, the Potency result in [1] was “inactive”. Further, the result in [2] was inactive.

As to `CC(=O)C(C)=O`, the Potency entry in [1] was “inactive”. The compound was called inactive in assay [3], in [4], in assay [5], in assay [2], in assay [6] and in assay [7]. Moreover, the call in assay [8], in assay [9], in assay [10], in assay [11], in assay [12] and in assay [13] was inactive. For the same compound, the compound was called inactive in assay [14], in assay [15], in assay [16], in assay [17] and in assay [18].

With `Cc1ccc2c(c1)C(N1CCN(C)CC1)=Nc1cccnc1N2`, in assay [1], the Potency result is “inactive”. Besides, the result in assay [2] was inactive.

On to `CC(C)[C@H](NC(=O)OCc1ccccc1)C(=O)N[C@H](C=O)Cc1ccccc1` (Cbz-Val-Phe-aldehyde), for which the Potency entry in assay [1] was “inactive”. Also, in assay [2], the result was inactive.

As for `COc1ccccc1N1CCN(CCN(C(=O)c2ccc(F)cc2)c2ccccn2)CC1`, the Potency entry in [1] was “inactive”. For the same compound, the result in assay [2] was inactive.

`O=C(O)c1cc(=O)cc(C(=O)O)[nH]1`: in [1], the Potency entry was “inactive”. Moreover, in assay [2], the compound was called inactive.

`OC1(c2ccc(Cl)cc2)CCN(Cc2c[nH]c3ccccc23)CC1`: the Potency result in [1] was “inactive”. In addition, in assay [2], the result was inactive.

With `CCCCCCCCCCCCCCSCC(=O)O`, in assay [1], the Potency entry was “inactive”. Besides, the result in assay [2] was inactive.

On to `CN[C@H](CC(=O)O)C(=O)O`, for which, in assay [1], the Potency entry is “inactive”. Besides, the compound was classed as inactive in assay [2].

With `Cn1c(=O)c2[nH]c(C3CCCC3)nc2n(C)c1=O`, the Potency result in assay [1] was “inactive”. Further, in assay [2], the outcome was inactive.

For the compound `O=c1[nH]ccc2c(O)cccc12`, in [1], the Potency entry is “inactive”. In assay [2], the outcome was inactive.

On to `O=c1[nH]c2cc(Cl)ccc2c(O)c1-c1ccc(Oc2ccccc2)cc1`, for which, in [1], the Potency entry is “inactive”. Further, the compound was classed as inactive in assay [2].

As for `COc1cc(CNC(=O)CCCCCCC(C)C)ccc1O`, the Potency entry in assay [1] is “inactive”. In addition, in assay [2], the result was inactive.

Turning to `NC1(C(=O)O)CCCCC1`, the Potency result in [1] was “inactive”. Also, the call in [2] was inactive.

On to `C[C@H](O)C(=O)C1=Nc2c(nc(N)[nH]c2=O)NC1`, for which the Potency result in assay [1] is “inactive”. Moreover, the compound was classed as inactive in [2].

As for `O=C(O)c1cc2cc(F)ccc2[nH]1`, the Potency result in assay [1] is “inactive”. In addition, in [2], the compound was classed as inactive.

As to `COc1ccccc1N1CCN(CCCNc2c(C)c(=O)n(C)c(=O)n2C)CC1`, in assay [1], the Potency entry was “inactive”. Besides, in assay [2], the compound was called inactive.

On to `Nc1ncnc2c1c(-c1ccc(Oc3ccccc3)cc1)cn2C1CCCC1`, for which the Potency result in [1] was “inactive”. Further, in assay [2], the compound was classed as inactive.

In the case of `CCCc1c(OCCCOc2ccc(OCC(=O)O)cc2)ccc(C(C)=O)c1O`, the Potency result in assay [1] was “inactive”. In assay [2], the outcome was inactive.

`C=CCn1c(=O)c2c(nc(-c3ccc(S(=O)(=O)O)cc3)n2C)n(C)c1=O`: the Potency result in [1] was “inactive”. Besides, the result in [2] was inactive.

In the case of `NC(=O)c1ccccc1`, in assay [1], the Potency entry is “inactive”. Besides, the result in assay [3], in [4], in assay [5], in assay [2], in assay [6] and in assay [8] was inactive. The outcome in assay [9], in [10], in assay [11], in assay [12], in assay [13] and in [15] was inactive. The compound was classed as inactive in assay [16], in [17] and in assay [18].

For `CCN(CC)CCOC(=O)c1cc(Cl)c(N)cc1OC`, the Potency entry in assay [1] is “inactive”. For the same compound, the call in [2] was inactive.

Turning to `CNCCNS(=O)(=O)c1cccc2cnccc12`, the Potency entry in [1] is “inactive”. Moreover, the compound was classed as inactive in [2].

Regarding `CC(C)(CO)Cc1cc(C(C)(C)C)c(O)c(C(C)(C)C)c1`, the Potency entry in assay [1] was “inactive”. Also, the call in assay [2] was inactive.

As to `CCCc1c(-c2ccc(O)cc2)nn(-c2ccc(O)cc2)c1-c1ccc(O)cc1`, the Potency result in assay [1] was “inactive”. The call in [2] was inactive.

With `c1ccc2c(c1)CC(N1CCN(c3cccc4c3OCCO4)CC1)C2`, in assay [1], the Potency result is “inactive”. Moreover, the result in assay [2] was inactive.

For the compound `CC[C@H](NC(=O)c1c(C)c(-c2ccccc2)nc2ccccc12)c1ccccc1`, the Potency result in assay [1] was “inactive”. In addition, the result in assay [2] was inactive.

With `O=c1oc(Cl)c(Cl)c2ccccc12`, the Potency entry in [1] was “inactive”. The call in assay [2] was inactive.

For `Nc1nc2[nH]c(=O)cnc2c(=O)[nH]1`, the Potency entry in [1] is “inactive”. Moreover, the compound was classed as inactive in assay [2].

On to `Fc1ccc(CN(C2=NCCN2)c2c(Cl)cccc2Cl)cc1`, for which the Potency result in assay [1] was “inactive”. In addition, in assay [2], the outcome was inactive.

For the compound `CCCOC(=O)c1c(-c2ccccc2)nc(CC)c(C(=O)SCC)c1CCC`, the Potency result in [1] was “inactive”. Moreover, the compound was called inactive in assay [2].

As for `CCCn1c(=O)c2c(ncn2C)n(CCC)c1=O`, the Potency result in assay [1] is “inactive”. The call in assay [2] was inactive.

Regarding `O=C(O)C1=CCCNC1`, the Potency result in assay [1] is “inactive”. For the same compound, in assay [2], the outcome was inactive.

Take `COc1ccc(C(=O)NCc2cccnc2)cc1C(=O)NCc1cccnc1`: the Potency entry in assay [1] was “inactive”. The compound was called inactive in assay [2].

As to `NCCS(=O)O`, the Potency entry in assay [1] is “inactive”. For the same compound, the compound was classed as inactive in assay [2].

With `COCc1nc2c([nH]1)c(=O)n(C)c(=O)n2CC(C)C`, the Potency entry in [1] is “inactive”. Besides, in [2], the compound was classed as inactive.

With `NCCNS(=O)(=O)c1cccc2c(Cl)cccc12`, the Potency entry in assay [1] was “inactive”. The compound was called inactive in assay [2].

With `Nc1ncnc2c1ncn2C1CCCC1`, the Potency result in [1] was “inactive”. The call in assay [2] was inactive.

On to `NCCCCN=C(N)N`, for which the Potency result in assay [1] was “inactive”. Also, the call in assay [2] was inactive.

With `Cc1ccc([N+](=O)[O-])cc1S(=O)(=O)N(C)C`, the Potency result in assay [1] is “inactive”. Further, in assay [2], the result was inactive.

Regarding `O=c1cc(-c2ccccc2)[nH]c2nc(Cl)ccc12`, the Potency result in assay [1] was “inactive”. Also, the compound was called inactive in assay [2].

For the compound `CCCCCCCC/C=C\CCCCCCCC(=O)NCCc1ccc(O)c(O)c1`, the Potency result in assay [1] is “inactive”. For the same compound, the compound was called inactive in assay [2].
